The antibiotic and cytotoxicity screens of Wong et al. (2023)
Out of some 39,000 compounds screened, about 1,500 (3.8%) were called active. What follows is part of a selection rich in actives, with near analogues and random picks from the rest.

Tested on: HSkMC (human skeletal muscle cells)
Assay: cytotoxicity call (relative viability < 0.9)
Details: 10 µM

SMILES | cytotoxicity call
C[C@@H]1CCCCO[C@@H](CN(C)Cc2ccc(Cl)c(Cl)c2)[C@@H](C)CN([C@@H](C)CO)C(=O)c2cc(NC(=O)Nc3ccc(F)cc3)ccc2O1 | inactive
C[C@@H]1CN([C@@H](C)CO)C(=O)c2cc(NC(=O)Nc3ccc4c(c3)OCO4)ccc2O[C@@H](C)CCCCO[C@H]1CN(C)Cc1ccc(C(F)(F)F)cc1 | inactive
C[C@H](CO)N1C[C@H](C)[C@H](CN(C)CC2CC2)Oc2ccc(NS(=O)(=O)c3cccs3)cc2C1=O | inactive
CCCN(C)C[C@H]1OCCCC[C@@H](C)Oc2ccc(NS(C)(=O)=O)cc2C(=O)N([C@H](C)CO)C[C@@H]1C | inactive
Cc1cn(CCC#N)c2ccccc12 | inactive
C[C@@H]1CN([C@H](C)CO)C(=O)Cc2cc(NS(=O)(=O)c3ccccc3)ccc2O[C@H]1CN(C)Cc1ccc(Oc2ccccc2)cc1 | inactive
CC(C)(C)C(=O)Nc1ccccc1F | inactive
COc1ccccc1CN(C)C[C@H]1OCc2ccccc2-c2c(n(C)c3ccccc23)C(=O)N([C@H](C)CO)C[C@@H]1C | inactive
C[C@@H]1CN([C@H](C)CO)C(=O)Cc2cc(NC(=O)Nc3ccc(C(F)(F)F)cc3)ccc2O[C@@H]1CN(C)Cc1ccc(C(F)(F)F)cc1 | active
C[C@@H]1CCCCO[C@H](CN(C)Cc2ccc(C(F)(F)F)cc2)[C@H](C)CN([C@H](C)CO)C(=O)c2cc(NS(=O)(=O)c3cccs3)ccc2O1 | inactive
C[C@@H]1CN([C@@H](C)CO)C(=O)Cc2cc(NS(=O)(=O)c3ccccc3)ccc2O[C@@H]1CN(C)Cc1ccc(Cl)c(Cl)c1 | active
COc1cccc(NC(=O)N2C[C@@H](O)COC[C@@H]3O[C@@H](CC(=O)NCc4ccccc4F)CC[C@H]32)c1 | inactive
C[C@H]1CN([C@@H](C)CO)C(=O)Cc2cc(NC(=O)Nc3cccc4ccccc34)ccc2O[C@H]1CN(C)Cc1ccc(C(F)(F)F)cc1 | active
C[C@@H]1CN([C@H](C)CO)C(=O)Cc2cc(NC(=O)Cc3cn(C)c4ccccc34)ccc2O[C@@H]1CN(C)Cc1ccc(C(F)(F)F)cc1 | inactive
C[C@@H]1CN([C@@H](C)CO)C(=O)c2cc(NC(=O)NC3CCCCC3)ccc2O[C@@H](C)CCCCO[C@@H]1CN(C)Cc1ccccc1 | inactive
O=C(c1ccc(S(=O)(=O)N2CCCCCC2)cc1)N(Cc1cccnc1)c1nc2c(F)cc(F)cc2s1 | inactive
Cc1ccc(S(=O)(=O)N[C@@H](Cc2ccccc2)C(=O)NCCCn2cc(C(=O)NO)nn2)cc1 | inactive
Clc1ccc(/C=N/Cc2ccc(-c3cccs3)s2)cc1 | inactive
C[C@H]1CN([C@@H](C)CO)C(=O)c2cccc(NC(=O)Nc3ccccc3)c2O[C@H]1CN(C)Cc1ccc(Cl)c(Cl)c1 | inactive
C[C@@H]1CN([C@@H](C)CO)C(=O)Cc2cc(NC(=O)CCC(F)(F)F)ccc2O[C@H]1CN(C)S(=O)(=O)c1ccccc1 | inactive
NC(=O)NCC#Cc1ccc2c(c1)[C@]1(C(=O)N2)[C@H](C(=O)N2CCN(c3ncccn3)CC2)[C@H]2C(=O)O[C@H](c3ccccc3)[C@H](c3ccccc3)N2[C@@H]1c1ccc(OCCO)cc1 | inactive
C[C@@H]1CN([C@@H](C)CO)C(=O)Cc2cc(NS(C)(=O)=O)ccc2O[C@H]1CN(C)S(=O)(=O)c1cccs1 | inactive
COC(=O)C1(C)CCCC2(C)c3ccc(O)c(C(C)C)c3CCC12 (centres undefined) | active
C[C@H](CO)N1C[C@H](C)[C@H](CN(C)CC2CCCCC2)Oc2ccc(NC(=O)Nc3ccc(F)cc3)cc2CC1=O | inactive
C[C@@H]1CN([C@H](C)CO)C(=O)CCCn2cc(nn2)CO[C@H]1CN(C)C(=O)Nc1ccc(N2CCN(C)CC2)cc1 | inactive
O=C(O)CCNC(=O)c1cncc(O)c1 | inactive
Cc1noc(C)c1S(=O)(=O)Nc1ccc2c(c1)C(=O)N([C@@H](C)CO)C[C@H](C)[C@H](CN(C)S(=O)(=O)c1cccs1)O2 | inactive

SMILES | cytotoxicity call
COc1ccc(NC(=O)N(C)C[C@H]2OCCCC[C@H](C)Oc3ccc(NC(=O)c4ccccc4)cc3C(=O)N([C@@H](C)CO)C[C@@H]2C)cc1 | inactive
C[C@@H]1CN([C@H](C)CO)C(=O)c2cc(NS(=O)(=O)c3ccc(F)cc3)ccc2O[C@@H](C)CCCCO[C@H]1CN(C)Cc1ccc(Cl)c(Cl)c1 | inactive
C[C@H]1CN([C@@H](C)CO)C(=O)c2cccc(NC(=O)Nc3ccc(F)cc3)c2O[C@@H]1CN(C)Cc1ccc(Cl)c(Cl)c1 | active
Cc1noc(C)c1NC(=O)N(C)C[C@@H]1OCCCC[C@H](C)Oc2ccc(NC(=O)NC3CCCCC3)cc2C(=O)N([C@@H](C)CO)C[C@H]1C | inactive
C[C@H](CO)N1C[C@H](C)[C@H](CN(C)S(=O)(=O)c2cccs2)Oc2ncc(C#CC(C)(C)O)cc2C1=O | inactive
C[C@H]1CN([C@@H](C)CO)C(=O)c2c(c3ccccc3n2C)-c2ccccc2CO[C@@H]1CN(C)C(=O)c1cc(Cl)cc(Cl)c1 | inactive
CC(N)(Cc1ccc2c(c1)OCO2)C(=O)O (centres undefined) | inactive
COc1ccc(NC(=O)Nc2ccc3c(c2)C(=O)N([C@H](C)CO)C[C@@H](C)[C@@H](CN(C)Cc2ccc(Cl)c(Cl)c2)OCCCC[C@H](C)O3)cc1 | inactive
Cc1noc(C)c1NC(=O)Nc1ccc2c(c1)CC(=O)N([C@@H](C)CO)C[C@H](C)[C@H](CN(C)C(=O)Nc1ccc(C(F)(F)F)cc1)O2 | inactive
C[C@@H]1CN([C@H](C)CO)S(=O)(=O)c2ccc(Br)cc2O[C@@H]1CN(C)S(=O)(=O)c1ccc(F)cc1 | inactive
Cc1ccc(S(=O)(=O)N(C)C[C@H]2Oc3ncc(-c4ccncc4)cc3C(=O)N([C@H](C)CO)C[C@H]2C)cc1 | inactive
C[C@H](CO)N1C[C@H](C)[C@H](CN(C)Cc2ccc(Oc3ccccc3)cc2)Oc2ccc(NC(=O)Cc3cn(C)c4ccccc34)cc2C1=O | active
C[C@H](CO)N1C[C@H](C)[C@H](CN(C)C(=O)Cc2cccnc2)Oc2ncc(C#Cc3ccccc3F)cc2C1=O | inactive
C[C@H](CO)N1C[C@H](C)[C@H](CN(C)Cc2ccc(Oc3ccccc3)cc2)Oc2ccc(NC(=O)c3ccncc3)cc2C1=O | inactive
C[C@@H](NC(=O)C[C@H]1C=C[C@H](NC(=O)CN2CCOCC2)[C@@H](CO)O1)c1ccccc1 | inactive
C[C@@H]1CN([C@H](C)CO)C(=O)c2cc(NC(=O)c3ccncc3)ccc2O[C@H]1CN(C)S(=O)(=O)c1ccc(F)cc1 | inactive
C[C@@H]1CN([C@H](C)CO)C(=O)c2ccccc2-c2ccccc2CO[C@@H]1CN(C)Cc1ccccc1C(F)(F)F | inactive
Cc1ccc(S[C@]2(C(=O)NCCCN(C)C)CC(=O)N(Cc3ccccc3C(F)(F)F)[C@@H]2c2ccc(CO)cc2I)cc1 | inactive
C[C@@H]1CN([C@H](C)CO)C(=O)c2cc(NC(=O)c3ccncc3)ccc2O[C@@H](C)CCCCO[C@@H]1CN(C)C(=O)C1CCCCC1 | inactive
C[C@@H]1CN([C@H](C)CO)C(=O)c2cc(NS(=O)(=O)c3ccc(F)cc3)ccc2O[C@H]1CN(C)Cc1ccc(Cl)c(Cl)c1 | active
C[C@H](CO)N1C[C@H](C)[C@@H](CN(C)C(=O)Nc2ccc(C(F)(F)F)cc2)Oc2c(NS(=O)(=O)c3ccc(Cl)cc3)cccc2C1=O | inactive
C[C@@H]1CN([C@H](C)CO)C(=O)c2cc(NC(=O)Nc3ccccc3)ccc2O[C@@H]1CN(C)Cc1ccc(Oc2ccccc2)cc1 | active
C[C@@H]1CN([C@@H](C)CO)C(=O)c2cc(C#CC3(O)CCCC3)cnc2O[C@@H]1CN(C)C(=O)CN(C)C | inactive
COc1cc([C@@H]2c3cc4c(cc3[C@@H](O[C@@H]3O[C@@H]5CO[C@@H](C)O[C@H]5[C@H](O)[C@H]3O)[C@@H]3COC(=O)[C@@H]23)OCO4)cc(OC)c1O | inactive
C[C@@H]1CN([C@H](C)CO)C(=O)c2cc(NC(=O)Nc3ccc(C(F)(F)F)cc3)ccc2O[C@H]1CN(C)Cc1ccc(C(F)(F)F)cc1 | active
COc1ccc(CN(C)C[C@H]2Oc3ccc(NC(=O)CCN4CCOCC4)cc3C(=O)N([C@H](C)CO)C[C@H]2C)cc1 | inactive
COc1ccc(NC(=O)Nc2ccc3c(c2)C(=O)N([C@@H](C)CO)C[C@H](C)[C@H](CN(C)Cc2ccc4c(c2)OCO4)OCCCC[C@@H](C)O3)cc1 | inactive
